Source: the supplement of paper PMC6555819

Assays:
Assay in all cases: PBM binding z-score (relative to random genomic background probes); higher = stronger binding; sequences stand for … in GC…GCGATTGACAGCGTAGAATGAAGG
[1] = tested on: FXR:RXRa (NR concentration 270 nM, RXRa partner concentration 90 nM)
Outline: (§1)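 Each nuclear receptor dimer, without ligand, was incubated for 1 h on custom Agilent 4×180K protein-binding microarrays. Binding was detected with antibodies against each partner (one per run), and scanned fluorescence was regression-normalized. The binding z-scores are referenced to random human genomic background probes.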

[2] = tested on: LXRa:RXRa (NR concentration 270 nM, RXRa partner concentration 90 nM)
Outline: as §1

[3] = tested on: LXRa homodimer (NR concentration 270 nM)
Outline: as §1

[4] = tested on: LXRb:RXRa (NR concentration 270 nM, RXRa partner concentration 90 nM)
Outline: as §1

[5] = tested on: LXRb homodimer (NR concentration 270 nM)
Outline: as §1

[6] = tested on: PPARa:RXRa (NR concentration 270 nM, RXRa partner concentration 90 nM)
Outline: as §1

[7] = tested on: PPARg:RXRa (NR concentration 180 nM, RXRa partner concentration 90 nM)
Outline: as §1

[8] = tested on: PPARg:RXRa 270nM:90nM, anti-RXR (NR concentration 270 nM, RXRa partner concentration 90 nM)
Outline: as §1

[9] = tested on: PPARg:RXRa 30nM:10nM, anti-RXR (NR concentration 30 nM, RXRa partner concentration 10 nM)
Outline: as §1

[10] = tested on: PPARg:RXRa 90nM:30nM, anti-RXR (NR concentration 90 nM, RXRa partner concentration 30 nM)
Outline: as §1

[11] = tested on: PPARg:RXRa DBDmut IVT, anti-RXR (DBD mutation: RXRa K156A/R161A, NR concentration 270 nM, RXRa partner concentration 90 nM)
Outline: as §1

[12] = tested on: PPARg:RXRa IVT, anti-PPARg (NR concentration 270 nM, RXRa partner concentration 90 nM)
Outline: as §1

[13] = tested on: PPARg DBDmut:RXRa IVT, anti-PPARg (DBD mutation: PPARg1 K132A/R137A, NR concentration 270 nM, RXRa partner concentration 90 nM)
Outline: as §1

[14] = tested on: PPARg DBDmut IVT, anti-PPARg (DBD mutation: PPARg1 K132A/R137A, NR concentration 270 nM)
Outline: as §1

[15] = tested on: PPARg homodimer (NR concentration 180 nM)
Outline: as §1

[16] = tested on: PXR:RXRa (NR concentration 270 nM, RXRa partner concentration 90 nM)
Outline: as §1

[17] = tested on: PXR homodimer (NR concentration 270 nM)
Outline: as §1

[18] = tested on: RARa:RXR (NR concentration 270 nM, RXRa partner concentration 90 nM)
Outline: as §1

[19] = tested on: RARa homodimer (NR concentration 270 nM)
Outline: as §1

[20] = tested on: RARb:RXRa (NR concentration 270 nM, RXRa partner concentration 90 nM)
Outline: as §1

Sequence	PBM binding z-score [1]	PBM binding z-score [2]	PBM binding z-score [3]	PBM binding z-score [4]	PBM binding z-score [5]	PBM binding z-score [6]	PBM binding z-score [7]	PBM binding z-score [8]	PBM binding z-score [9]	PBM binding z-score [10]	PBM binding z-score [11]	PBM binding z-score [12]	PBM binding z-score [13]	PBM binding z-score [14]	PBM binding z-score [15]	PBM binding z-score [16]	PBM binding z-score [17]	PBM binding z-score [18]	PBM binding z-score [19]	PBM binding z-score [20]
CGTCCAAGGTCAAGGTCATTGAAAGAGACTCGAA	7.9	6.06	2.42	5.26	1.4	6.18	6.59	6.7	3.18	5.62	3.44	5.03	0.777	-0.505	4.46	5.75	2.42	5.73	2.35	5.56
TTACCAAGGTGAGCTGAGGTTGTTGATCCAACTC	0.871	-0.206	-0.484	-0.269	-1.04	0.271	-0.354	0.187	-0.357	-0.0442	1.22	1.51	-0.399	-0.245	-0.248	2.03	-0.915	0.168	-0.951	0.78
CAGCCTAGGTCAGGGCGAGTATAGGAGGAACGTT	1.8	0.876	-0.437	0.505	-1.08	2.07	1.03	1.29	0.157	0.783	1.68	1.54	-1.19	-1.55	0.665	0.305	-0.665	1.11	-0.626	3.19
CAGCCCAGGTCAGGGCCAGTATAGGAGGAACGTT	2.46	1.34	-0.516	1.01	-0.951	2.27	0.962	0.716	-0.353	0.469	0.375	1.26	-1.13	-1.33	0.907	0.95	0.194	1.49	-0.138	3.45
TGTAGCAGGCCAGAGGGTCACTCAAGAGGTACGG	0.921	0.677	-0.568	0.665	-1.21	2.15	1.51	2.46	0.493	1.83	-1.03	1.1	-0.559	-0.849	0.876	1.39	-0.159	2.51	-0.395	2.35
CATACAGCGTCAGCTAGGCCAGAGTAGGGACGGC	-0.554	-0.839	-0.547	-1.42	-0.647	-1.05	0.332	-0.936	-0.344	-0.884	-0.164	-0.272	-0.28	0.0344	-0.557	-1.3	-0.659	-0.799	-0.655	-0.287
AGAATGAGGTTACCAAAGATTAGGGAAACGCTTG	1.75	4.54	-0.368	1.72	-0.268	3.31	2.43	2.72	1.12	1.93	4.05	3.59	1.65	0.534	0.398	1.15	-0.168	1.88	0.039	2.06
CATACAGGGTCAGTTAGGCCAGAGTAGGGACGGC	3.37	2.29	-0.0109	1.79	0.655	3.36	2.24	1.92	0.738	1.41	0.861	2.08	1	0.259	2.09	1.55	0.258	2.17	0.791	3.67
TCGAGTAGGTTGCCAATGGGGCATTCAGCTTTCT	-0.454	-0.408	-0.785	-0.313	-0.788	-0.0635	-0.86	0.227	0.337	0.314	0.771	0.26	-0.582	-1.2	-1.09	-0.544	-1.13	-0.717	-1.42	-0.201
CGAACTAGGTCAGAACAGAACAGTGAAGGATGAT	0.766	0.278	-0.166	0.401	-0.644	2.7	5.43	4.46	1.89	3.74	7.54	7.16	1.34	0.4	0.811	-0.0344	0.00344	0.194	-0.0462	2.8
TAGCCTTGGTCAGATCGGGCCAGTATACGCTATA	-0.504	-0.892	-0.925	-0.995	-0.904	-0.565	-0.0905	-0.29	-0.644	-0.566	-0.7	-0.297	-0.203	-1.18	-1.31	-0.578	-0.538	-0.611	-1.58	0.307
CCGAGTAGGTTATTGGGCATTCAGGCAACGGTGA	0.0641	0.327	0.00288	-0.0396	-0.644	0.768	1.19	2.31	0.262	1.6	3.85	2.72	-1.32	-0.589	0.636	-0.415	-0.545	-0.107	-0.0218	0.472
GCTATTAGTTGATAGGGCAACCGAATGATTCTCG	0.0649	-0.305	-0.0602	-0.111	-0.693	0.29	0.713	1.48	0.376	0.928	0.375	0.394	-0.22	-0.757	0.294	-0.353	-0.032	0.0949	0.352	0.561
TCGAGTAGGTTAATCGGGGCATTCAGCCAACATA	0.0036	0.53	-0.187	0.859	-0.245	1.72	0.726	1.54	1.04	1.31	3.25	3.08	0.341	-0.256	0.811	0.519	-0.134	0.933	-0.986	0.81
CCGACTAGGGCATAAGGTTACCATAAGCCAGCCC	0.247	2.13	-0.18	1.02	-0.736	2.19	2.8	3.77	1.43	3.27	4.2	3.79	-0.186	-0.826	1.57	0.295	-0.287	1.7	-0.466	1.86
CCTAGGTGGTCAGGAGGTCACACACCGGATATGA	3.9	3.3	1.72	3.05	0.062	3.95	3.45	3.53	1.29	3.03	0.549	3.02	-0.0513	-0.161	3.26	4.04	1.33	4.78	1.85	3.71
CGAATGAGGGCATGAGTTGATAGCAAATGCCGAT	0.504	0.377	-0.461	0.209	-0.511	1.7	1.92	1.99	0.599	1.49	4	3.15	0.455	-0.417	0.0655	0.525	0.166	0.61	-0.437	1.8
CCTAGCAGGCCAAGCTGGGTCACTCAAGGCTTGA	1.55	0.966	-0.429	0.821	-1.36	1.82	-0.199	0.0206	-0.847	-0.107	1.17	0.818	-0.82	-1.65	0.234	0.605	-0.579	1.29	-0.984	1.7
CCTTCCGGGTCACTGACAGGTTATAGCATTTGGA	4.43	3.92	0.31	3.22	0.12	5.01	4.96	5.08	1.75	3.7	3.69	5.08	0.702	-0.286	2.37	3.71	0.125	4.23	0.725	3.78
ACTAGCAGGCCAAGGGTCTCTCAAGATTAGTCCG	-1.54	-0.539	-0.698	-0.703	-1.05	0.948	2.49	4.52	2.15	4.55	0.281	1.01	-1.04	-0.76	-0.604	-0.568	-0.576	-0.307	-1.21	0.516
GGTGCTAGGTCAGGTTGGTCAGCTAACGGGTACG	1.56	1.33	0.61	1.09	0.134	1.71	1	1.8	0.315	1.35	2.64	3.08	-0.502	-0.0479	1.8	0.63	0.481	1.2	1.12	3.56
GTAACGAGGGCATTCGAGTTGATAGCATGGCGAT	1.83	1.91	-0.134	0.286	-0.321	1.72	1.12	0.912	0.115	0.712	3.16	2.66	0.308	-0.0825	-0.229	3.76	2.23	0.683	-0.277	1.89
TGTCAAAGTTCAAAGGTATCGTAAGTATCCACAC	6.52	6.21	4.75	3.88	1.73	5.28	7.79	7.23	4.93	6.44	-0.2	3.95	0.81	1.08	2.53	5.14	4.92	4.95	1.12	4.91
CAAACTAGGTCACGAAACGTCAAAGTCGAATGAC	4.62	3.49	0.329	2.55	0.542	5.24	9.06	7.26	5.44	7.36	8.38	9.02	2.1	1.7	2	1.76	0.0967	2.91	0.992	4.36
CCTACTGCGCCACGAAAGGTCATTGATTCAGTGA	3.86	5.05	5.64	4.54	2	4.35	1.08	3.21	0.979	1.98	0.564	1.65	1.03	0.0242	4.6	5.41	2.88	5.88	2.27	3.86
CCTAGCAGGCCAATCTGGGTCGCTCAAGGCTTGA	0.866	0.838	-0.942	0.983	-1.1	2.39	0.206	0.917	-0.999	0.104	1.28	2.66	-1.25	-1.04	-0.519	0.776	-0.579	1.45	-0.891	0.807
TAGCCTAGGTCATGCGGGCCAGTACAGTGTCGGC	4.21	2.99	0.179	1.48	-0.174	3.65	2.42	2.56	0.126	1.61	1.55	2.81	0.187	-0.334	1.24	1.55	-0.513	2.47	-0.899	3.61
TAGCCTAGGTCAGATCGGGCCCGTATACGCTATA	1.58	1.2	-0.271	0.916	-0.19	1.67	0.67	0.657	-0.472	0.0407	0.295	1.06	-0.496	-0.614	-0.129	0.189	-0.808	1.16	-0.649	3.02
